These results are taken from PubChem BioAssay AID748 (Sanford-Burnham Center for Chemical Genomics, 2007).

In all, about 96,000 compounds went through this assay and about 100 (0.1%) were called active.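 The calls were made as follows: active = displacement above 50% at 20 µM plus a fluorescence interference ratio under 1.5; inactive = the rest.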 What follows is part of a selection rich in actives, with near analogues and random picks from the rest. Entries with a potency or affinity are not part of this list.

This assay deals with Bcl-2-like protein 10 (Homo sapiens) (UniProt Q9HD36). Briefly: displacers of TR3 peptide from Bcl-B, primary screen, selectivity assay for Bfl-1 inhibitor project, biochemical, fluorescence polarization, FITC-TR3 peptide (AID 748).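 Also: plate controls were wells without compound for no effect and wells lacking Bcl-B protein for full effect.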 The following applies: FP displacement of FITC-TR3 peptide from Bcl-B; at 20 µM; stronger effect = higher value.
Regarding `COc1ccc(CNC(=O)COC(=O)c2cc(-c3ccco3)nc3ccccc23)cc1`, the displacement was 42.9% (inactive).

In the case of `CCC(C)(C)n1nnnc1C(c1ccc2ncccc2c1)N1CCN(c2nc3ccccc3s2)CC1` (configuration not stated), the displacement is -13.1% (inactive). `O=C(Nc1nc(-c2ccccn2)cs1)C1CC1`: the displacement was -5.8% (inactive).

`CCc1c(C)nc2[nH]nc(-c3ccccc3)n2c1=O`: the displacement is 3.2% (inactive). The same measure for `CN(C)c1ccc2c(O)cc(=O)n(C)c2c1`: 13% (inactive); for `Cc1c(N2C(=O)c3cccc4cccc(c34)C2=O)c(=O)n(-c2ccccc2)n1C`: -13.8% (inactive); for `CN1CCN(c2ccc(NC(=O)Cc3ccccc3)cc2)CC1`: -5.5% (inactive). With `COc1ccc(C(=O)CCC(=O)N2CCN(c3ccc(N4CCOCC4)nn3)CC2)cc1` the figure was 4.3% (inactive); with `O=C(CCS(=O)(=O)c1ccc(Br)cc1)N1CCN(Cc2ccccc2)CC1`, -5% (inactive); with `Cc1cccc(NC(=O)CSc2nnc(-c3ccco3)o2)c1C`, 7.2% (inactive). The same measure for `Cc1ccc(NC(=O)c2noc3c2CCCCC3)cc1`: -10.5% (inactive); for `COc1c(/C=N/Nc2ccc([N+](=O)[O-])cc2[N+](=O)[O-])c(C)nn1-c1ccccc1`: -2.4% (inactive); for `CCOC(=O)c1ccc(NC2OC(=O)c3ccccc32)cc1` (configuration not stated): -4.1% (inactive).

As for `CCC(=O)Nc1cccc(Br)c1`, the displacement is -1.7% (inactive). The same measure for `Cc1cc(C)cc(OCC(=O)Nc2ccc(N3CCCC3)cc2)c1`: 17.3% (inactive); for `CCOc1cc(C(=O)Nc2ccon2)cc(OCC)c1OCC`: -15.8% (inactive); for `O=C1c2sc3nc4c(c(=O)n3c2C(=O)N1c1ccccc1)CCC4`: 7% (inactive).

In the case of `Cc1cc(NC(=O)COC(=O)C2CCN(S(=O)(=O)c3ccc(Cl)cc3)CC2)no1`, the displacement was 7.5% (inactive). The same measure for `COc1ccc(OCC(=O)N/N=C/c2ccc(O[C@@H]3O[C@H](CO)[C@@H](O)[C@H](O)[C@H]3O)cc2)cc1`: -3.2% (inactive).

`Cc1nnc(NC(=O)Cc2cccs2)s1`: the displacement is 40.2% (inactive).

Regarding `CSc1nc(NCc2ccco2)c2c3c(sc2n1)CN(C)CC3`, the displacement is 0.3% (inactive). The same measure for `Cc1nn(-c2ccccn2)c2c1-c1nc(N)ncc1CC2`: 6% (inactive); for `Cc1nnc(NC(=O)COc2ccccc2)s1`: -16.7% (inactive); for `O=C1C(C=Nc2ccccc2O)=C(O)c2ccccc21`: -6.7% (inactive). With `O=C(COC(=O)CCCN1C(=O)c2ccccc2C1=O)Nc1ncc(Cl)cc1Cl` the figure was 43.6% (inactive); with `COc1ccc(-c2cc(C(F)(F)F)nc(SCC(=O)N3CCOCC3)n2)cc1OC`, -2.2% (inactive); with `Nc1csnc1C(=O)O`, 1.9% (inactive). With `CC1CCCN(C(=O)c2ccc3c(c2NCCO)C(=O)c2ccccc2C3=O)C1` (configuration not stated) the figure was 37% (inactive). On to `CCn1c(SCC(=O)Nc2ccc(NC(C)=O)cc2)nnc1C1CC1`, for which the displacement is -2.2% (inactive). With `Cc1nnc(-c2cccc(Br)c2)c2cn(-c3ccccc3Cl)nc12` the figure was 7.2% (inactive); with `CN1CCN(CCCNC(=O)C2CCN(c3nnc(-n4cccc4)s3)CC2)CC1`, 8.6% (inactive); with `Cc1ccc(C)c(NC(=O)C2C(c3ccccc3)C2(Cl)Cl)c1` (configuration not stated), -7.6% (inactive). The same measure for `CCCCCCNc1nc(NCc2ccco2)nc(OCC)n1`: -31.5% (inactive); for `CC1(CC(=O)O)SC(=O)NC1=O` (configuration not stated): -6% (inactive); for `CN(C)S(=O)(=O)N(CC(=O)Nc1cccc(F)c1)c1ccccc1`: 9.9% (inactive). The same measure for `COc1ccc(Cl)cc1C(=O)Nn1c(C)nc2ccccc2c1=O`: -6.8% (inactive).

In the case of `CC1(C)OC(=O)C(=CNc2ccccc2F)C(=O)O1`, the displacement was 5.4% (inactive). The same measure for `CC1CCN(C(=O)c2ccc3c(c2NCCO)C(=O)c2ccccc2C3=O)CC1`: 27.9% (inactive); for `CCOC(=O)c1cc2c(=O)n3cccc(C)c3nc2n(Cc2ccccc2Cl)c1=N`: -0.7% (inactive). On to `O=C(CN1C(=O)C2CC=CCC2C1=O)Nc1nc2ccccc2[nH]1` (configuration not stated), for which the displacement is 7.6% (inactive). With `Cc1c(C#N)c2ccccc2n1CC(=O)NC(C)c1ccccc1` (configuration not stated), the displacement was 2.1% (inactive).

As to `CN(C)c1ccc(C2N(c3ccc(F)cc3)C(=O)C3CCCN32)cc1` (configuration not stated), the displacement is -12.2% (inactive). The same measure for `CCCC(=O)N1CCc2cc(-c3nc(N)sc3C)ccc21`: 0.7% (inactive). On to `CCOC(=O)c1ccc(NC(=O)CSc2nnc(CNC(=O)c3ccccc3F)o2)cc1`, for which the displacement is 0% (inactive). With `Cc1ccc(C=C2C(=O)c3ccccc3C2=O)s1` the figure was 4.7% (inactive); with `Cc1nn(C)cc1CNC(=O)c1cccc(Cl)c1`, 3.4% (inactive). With `CC1CCCN(c2oc(-c3cccc4ccccc34)nc2C#N)C1` (configuration not stated) the figure was 6.4% (inactive). With `CC1(C)Cc2nc3nc(SCC(=O)NCc4ccccc4)n(-c4ccccc4)c(=O)c3cc2CO1` the figure was -3.5% (inactive). Turning to `Cc1ccc(C(=O)NC2CCCc3ccccc32)o1` (configuration not stated), the displacement was 1.5% (inactive).

Take `N/C(COc1ccc(F)cc1)=N\NC(=O)c1cccnc1Oc1ccccc1`: the displacement is 12.1% (inactive). As for `O=C(NCc1ccncc1)C1CCCCC1`, the displacement is -9% (inactive). The same measure for `Cc1cc(NC(=O)CN2CCN(S(=O)(=O)c3ccc4ccccc4c3)CC2)no1`: -1% (inactive). On to `Cc1ccc(NC(=O)c2nc[nH]c2C(=O)Nc2ccc(C)cc2)cc1`, for which the displacement is 4% (inactive).

Turning to `Clc1ccc2nc(CN3CCCCCC3)cn2c1`, the displacement is -3.6% (inactive). The same measure for `CCOC(=O)c1[nH]c(C(=O)O)c(CCN(CC)CC)c1C`: 0.1% (inactive); for `Cn1c(=O)c2c3c(sc2n2c(SCc4ccc5c(c4)OCO5)nnc12)COC(C)(C)C3`: -8.4% (inactive); for `O=C(COC(=O)c1ccccc1)NCc1ccco1`: 40.9% (inactive). With `CSc1nc(C)cc(NC(N)=O)n1` the figure was -7.4% (inactive). As for `Cc1nn(Cc2cccc(C(=O)Nc3ccn(Cc4ccccc4)n3)c2)c(C)c1[N+](=O)[O-]`, the displacement is 3.7% (inactive). With `Cc1ccc(NC(=O)CSc2nnc(-c3ccc(S(=O)(=O)N4CCOCC4)cc3)n2C)cc1`, the displacement is 0.6% (inactive). The same measure for `COc1ccccc1-n1nnnc1SCc1cc2c(cc1Br)OCO2`: 2.6% (inactive); for `CC(C)CC(=O)c1c[nH]c(C(=O)NCCCn2ccnc2)c1`: 0% (inactive).
